Test results published in PubChem BioAssay (EPA / NIEHS).
Calls of active or inactive are those of the source. Rule for the calls: active = hit-call score of the fitted dose curve at least 0.9, where 1 is the maximum; inactive = score below 0.9.

Tests used:
[1] = read-out: Cytochrome P450 (CYP1A1), CYP1A1 (gene 1543); assay: LTEA_HepaRG_CYP1A1: Life Technologies and Expression Analysis (LTEA) Assay for Cytochrome P450 (CYP1A1) using HepaRG (AID 2283454); conditions: mRNA level, 48 h; actives raise or lower the signal
Method in brief: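 Induction of CYP1A1 mRNA in a human hepatic cell line was measured 48 h after dosing, with 1 mM phenobarbital as induction positive control and 0.5% DMSO vehicle as baseline for bidirectional curve fitting.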

[2] = read-out: CFLAR gene, CFLAR (gene 8837); assay: LTEA_HepaRG_CFLAR: Life Technologies and Expression Analysis (LTEA) Assay for CFLAR gene using HepaRG (AID 2283455); conditions: mRNA level, 48 h; actives raise or lower the signal
Method in brief: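 Gain- or loss-of-signal changes in CFLAR transcript were fitted bidirectionally relative to 0.5% DMSO. Cells (HepaRG, duplicate wells) were dosed for 48 h across eight half-log concentrations topping at 100 uM; quantitation by TaqMan qRT-PCR.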

[3] = read-out: Forkhead box O1 (FOXO1), FOXO1 (gene 2308); assay: LTEA_HepaRG_FOXO1: Life Technologies and Expression Analysis (LTEA) Assay for Forkhead box O1 (FOXO1) using HepaRG (AID 2283456); conditions: mRNA level, 48 h; actives raise or lower the signal
Method in brief: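 Using one lot of HepaRG hepatic cells kept in 0.5% DMSO, the team applied test chemicals in duplicate, half-log dilutions from 100 uM, for 48 h. Expression, normalised to ACTB/GAPDH/POLR2A, was compared with vehicle in either direction.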

[4] = read-out: growth arrest and DNA damage 45 (GADD45A), GADD45A (gene 1647); assay: LTEA_HepaRG_GADD45A: Life Technologies and Expression Analysis (LTEA) Assay for growth arrest and DNA damage 45 (GADD45A) using HepaRG (AID 2283458); conditions: mRNA level, 48 h; actives raise or lower the signal
Method in brief: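 HepaRG, 48 h exposure, 8 conc. (top 100 uM, half-log steps), 0.5% DMSO vehicle, duplicates. Read-out: qRT-PCR mRNA level, housekeeping-normalized (ACTB/GAPDH/POLR2A). Curves fit bidirectionally vs DMSO baseline.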

[5] = read-out: Forkhead box O3 (FOXO3), FOXO3 (gene 2309); assay: LTEA_HepaRG_FOXO3: Life Technologies and Expression Analysis (LTEA) Assay for Forkhead box O3 (FOXO3) using HepaRG (AID 2283459); conditions: mRNA level, 48 h; actives raise or lower the signal
Method in brief: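 Gene-expression endpoint: FOXO3 transcript level by qRT-PCR in HepaRG cultures treated 48 h with chemicals up to 100 uM (half-log, 0.5% DMSO vehicle).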

[6] = read-out: growth arrest and DNA damage 45 (GADD45B), GADD45B (gene 4616); assay: LTEA_HepaRG_GADD45B: Life Technologies and Expression Analysis (LTEA) Assay for growth arrest and DNA damage 45 (GADD45B) using HepaRG (AID 2283461); conditions: mRNA level, 48 h; actives raise or lower the signal
Method in brief: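 Values are bidirectional concentration-response fits against 0.5% DMSO controls. Underlying data: qRT-PCR mRNA levels in human HepaRG liver cells treated 48 h in serum-free induction medium, eight concentrations topping at 100 uM.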

[7] = read-out: ABC Transporter (ABCC3), ABCC3 (gene 8714); assay: LTEA_HepaRG_ABCC3: Life Technologies and Expression Analysis (LTEA) Assay for ABC Transporter (ABCC3) using HepaRG (AID 2283462); conditions: mRNA level, 48 h; actives raise or lower the signal
Method in brief: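 Differentiated HepaRG liver cells receive test chemicals at eight concentrations (max 100 uM) for 48 h. Expression of ABCC3 is quantified by qRT-PCR against ACTB, GAPDH and POLR2A, and activity is fitted in both directions against the DMSO control.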

[8] = read-out: ABC Transporter (ABCB11), ABCB11 (gene 8647); assay: LTEA_HepaRG_ABCB11: Life Technologies and Expression Analysis (LTEA) Assay for ABC Transporter (ABCB11) using HepaRG (AID 2283463); conditions: mRNA level, 48 h; actives raise or lower the signal
Method in brief: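 Using HepaRG cultures held in 0.5% DMSO, chemicals were tested at half-log dilutions from 100 uM for 48 h. Induction or suppression of ABCB11 mRNA, normalized to ACTB, GAPDH and POLR2A, was fitted bidirectionally against vehicle.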

[9] = read-out: ABC Transporter (ABCC2), ABCC2 (gene 1244); assay: LTEA_HepaRG_ABCC2: Life Technologies and Expression Analysis (LTEA) Assay for ABC Transporter (ABCC2) using HepaRG (AID 2283464); conditions: mRNA level, 48 h; actives raise or lower the signal
Method in brief: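 Gene expression of ABCC2 was determined by qRT-PCR in HepaRG cells exposed 48 h to chemicals (highest 100 uM, half-log dilutions). Activity was fitted in both directions relative to 0.5% DMSO vehicle.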

[10] = read-out: Broad substrate specificity ATP-binding cassette transporter ABCG2 (Homo sapiens) (UniProt Q9UNQ0); assay: LTEA_HepaRG_ABCG2: Life Technologies and Expression Analysis (LTEA) Assay for ABC Transporter (ABCG2) using HepaRG (AID 2283465); conditions: mRNA level, 48 h; actives raise or lower the signal
Method in brief: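 Gene expression of ABCG2 in HepaRG liver cells is quantified by qRT-PCR following 48 h exposure across an eight-point series topping at 100 uM. Values come from bidirectional fitting relative to DMSO vehicle.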

[11] = read-out: ATP-citrate lyase (ACLY), ACLY (gene 47); assay: LTEA_HepaRG_ACLY: Life Technologies and Expression Analysis (LTEA) Assay for ATP-citrate lyase (ACLY) using HepaRG (AID 2283466); conditions: mRNA level, 48 h; actives raise or lower the signal
Method in brief: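 ACLY expression changes in human HepaRG liver cells are quantified by qRT-PCR after 48 h exposure to test chemicals (maximum 100 uM, half-log steps). Values are fitted in both directions relative to 0.5% DMSO vehicle.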

[12] = read-out: Peroxisomal acyl-coenzyme A oxidase 1 (ACOX1) gene, ACOX1 (gene 51); assay: LTEA_HepaRG_ACOX1: Life Technologies and Expression Analysis (LTEA) Assay for Peroxisomal acyl-coenzyme A oxidase 1 (ACOX1) gene using HepaRG (AID 2283467); conditions: mRNA level, 48 h; actives raise or lower the signal
Method in brief: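 Human HepaRG hepatic cultures, 48 h treatment with test chemicals up to 100 uM. ACOX1 expression read by qRT-PCR relative to 0.5% DMSO vehicle.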

[13] = read-out: Alkaline Phosphatase, Placental (ALPP) gene, ALPP (gene 250); assay: LTEA_HepaRG_ALPP: Life Technologies and Expression Analysis (LTEA) Assay for Alkaline Phosphatase, Placental (ALPP) gene using HepaRG (AID 2283468); conditions: mRNA level, 48 h; actives raise or lower the signal
Method in brief: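 Expression of ALPP was quantified by qRT-PCR against three housekeeping genes in human HepaRG cultures treated for 48 h with an eight-point concentration series up to 100 uM. Activity in either direction was fitted relative to 0.5% DMSO.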

[14] = read-out: Bcl-2 (BAD) gene, BAD (gene 572); assay: LTEA_HepaRG_BAD: Life Technologies and Expression Analysis (LTEA) Assay for Bcl-2 (BAD) gene using HepaRG (AID 2283469); conditions: mRNA level, 48 h; actives raise or lower the signal
Method in brief: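 Activity values reflect up- or down-regulation of BAD mRNA in human HepaRG hepatic cells treated 48 h in serum-free medium, with eight-point half-log dosing capped at 100 uM and 0.5% DMSO vehicle.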

[15] = read-out: Bcl-2 (BAX) gene, BAX (gene 581); assay: LTEA_HepaRG_BAX: Life Technologies and Expression Analysis (LTEA) Assay for Bcl-2 (BAX) gene using HepaRG (AID 2283470); conditions: mRNA level, 48 h; actives raise or lower the signal
Method in brief: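 qRT-PCR read-out of BAX mRNA, normalized to three housekeeping genes, after 48 h chemical exposure of human HepaRG cells in serum-free induction medium; eight-point half-log series, top 100 uM, 0.5% DMSO vehicle; bidirectional fit versus DMSO.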

[16] = read-out: adenosine kinase (ADK) gene, ADK (gene 132); assay: LTEA_HepaRG_ADK: Life Technologies and Expression Analysis (LTEA) Assay for adenosine kinase (ADK) gene using HepaRG (AID 2283471); conditions: mRNA level, 48 h; actives raise or lower the signal
Method in brief: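 Differentiated HepaRG cells dosed 48 h in serum-free induction medium, 0.5% DMSO vehicle, eight half-log concentrations from 100 uM, in duplicate. ADK mRNA by TaqMan qRT-PCR normalised to ACTB, GAPDH, POLR2A; bidirectional fit versus DMSO.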

[17] = read-out: Alpha-fetoprotein (AFP) gene, AFP (gene 174); assay: LTEA_HepaRG_AFP: Life Technologies and Expression Analysis (LTEA) Assay for Alpha-fetoprotein (AFP) gene using HepaRG (AID 2283472); conditions: mRNA level, 48 h; actives raise or lower the signal;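 for AC50: AFP transcript by TaqMan qRT-PCR normalized to ACTB GAPDH and POLR2A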
Method in brief: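 qRT-PCR (Fluidigm TaqMan) readout of AFP transcript, normalized to three housekeeping genes, fitted bidirectionally against 0.5% DMSO baseline. HepaRG cells received chemicals for 48 h in serum-free induction medium, top concentration 100 uM, half-log steps.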

[18] = read-out: BCL2L11 (gene 10018); assay: LTEA_HepaRG_BCL2L11: Life Technologies and Expression Analysis (LTEA) Assay for Bcl-2 (BCL2L11) gene using HepaRG (AID 2283473); conditions: mRNA level, 48 h; actives raise or lower the signal
Method in brief: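 Cells were plated, cultured 48 h, switched to serum-free induction medium, then dosed in duplicate for 48 h at eight half-log concentrations up to 100 uM. Lysates underwent RNA isolation and TaqMan qRT-PCR; gain or loss versus DMSO was fitted.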

[19] = read-out: ABC Transporter (ABCB1), ABCB1 (gene 5243); assay: LTEA_HepaRG_ABCB1: Life Technologies and Expression Analysis (LTEA) Assay for ABC Transporter (ABCB1) using HepaRG (AID 2283460); conditions: mRNA level, 48 h; actives raise or lower the signal
Method in brief: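 Human liver HepaRG line treated 48 h with up to 100 uM compound (eight half-log points, 0.5% DMSO); ABCB1 mRNA change fitted bidirectionally against DMSO controls.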

[20] = CEETOX_H295R_TESTO: CeeTox H295R High-throughput Steroidogenesis Assay for Testosterone (TESTO) (AID 2283457); conditions: actives raise or lower the signal
Method in brief: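 Testosterone synthesis is assessed in human adrenocortical H295R cells after 48 h of chemical exposure, using HPLC-MS/MS of extracted medium. Activity is fitted in both directions against DMSO control.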

Sequence of Broad substrate specificity ATP-binding cassette transporter ABCG2 (Homo sapiens) (Q9UNQ0 whole entry, looked up): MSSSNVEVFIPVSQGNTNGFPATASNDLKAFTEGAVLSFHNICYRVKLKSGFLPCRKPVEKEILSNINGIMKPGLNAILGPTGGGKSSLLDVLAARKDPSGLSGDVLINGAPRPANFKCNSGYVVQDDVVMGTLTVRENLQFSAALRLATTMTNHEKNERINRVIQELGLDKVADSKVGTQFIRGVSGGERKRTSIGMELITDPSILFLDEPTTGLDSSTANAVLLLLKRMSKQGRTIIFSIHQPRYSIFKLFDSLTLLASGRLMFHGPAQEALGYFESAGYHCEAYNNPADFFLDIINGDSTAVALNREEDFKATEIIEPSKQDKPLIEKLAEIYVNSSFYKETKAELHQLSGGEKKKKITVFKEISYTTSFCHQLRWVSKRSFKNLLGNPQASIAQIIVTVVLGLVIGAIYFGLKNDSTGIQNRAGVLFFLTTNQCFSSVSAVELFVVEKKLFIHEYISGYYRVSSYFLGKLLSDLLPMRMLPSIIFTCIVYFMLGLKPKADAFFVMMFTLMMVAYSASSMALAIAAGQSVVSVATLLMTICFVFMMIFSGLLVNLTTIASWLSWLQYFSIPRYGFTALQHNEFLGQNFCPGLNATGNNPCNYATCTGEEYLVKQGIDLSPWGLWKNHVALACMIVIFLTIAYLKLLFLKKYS

C/C=C/C=C/C(=O)O
AC50 [1]: 76.6 µM (active) | outcome [2]: inactive | outcome [3]: inactive | AC50 [4]: 0.246 µM (active) | outcome [5]: inactive | outcome [6]: inactive | outcome [7]: inactive | outcome [8]: inactive | outcome [9]: inactive | outcome [10]: inactive | outcome [11]: inactive | outcome [12]: inactive | outcome [13]: inactive | outcome [14]: inactive | outcome [15]: inactive | outcome [16]: inactive | outcome [17]: inactive | AC50 [18]: 0.00162 µM (active)

CC1(C)C(=O)NC(=O)N1CO
AC50 [1]: 50 µM (active) | outcome [2]: inactive | outcome [3]: inactive | outcome [4]: inactive | outcome [5]: inactive | outcome [19]: inactive | outcome [6]: inactive | outcome [7]: inactive | outcome [8]: inactive | outcome [9]: inactive | outcome [10]: inactive | outcome [11]: inactive | outcome [13]: inactive | outcome [14]: inactive | outcome [15]: inactive | outcome [17]: inactive | outcome [18]: inactive

CCCCCCCCCC[N+](C)(C)[O-]
AC50 [1]: 50 µM (active) | outcome [2]: inactive | outcome [3]: inactive | outcome [20]: inactive | outcome [5]: inactive | outcome [19]: inactive | outcome [6]: inactive | outcome [7]: inactive | outcome [8]: inactive | outcome [9]: inactive | outcome [10]: inactive | outcome [11]: inactive | outcome [12]: inactive | outcome [13]: inactive | outcome [14]: inactive | outcome [15]: inactive | outcome [16]: inactive | outcome [17]: inactive | outcome [18]: inactive

COc1ccc(OC(F)(F)F)cc1CN[C@H]1CCCN[C@H]1c1ccccc1
AC50 [1]: 12.6 µM (active) | AC50 [2]: 84.1 µM (active) | AC50 [3]: 93.8 µM (active) | outcome [4]: inactive | AC50 [5]: 76.3 µM (active) | AC50 [19]: 83.7 µM (active) | outcome [6]: inactive | outcome [7]: inactive | outcome [8]: inactive | AC50 [9]: 82.9 µM (active) | outcome [10]: inactive | AC50 [11]: 95.6 µM (active) | AC50 [12]: 64.3 µM (active) | outcome [13]: inactive | outcome [14]: inactive | outcome [15]: inactive | AC50 [17]: 9.61 µM (active) | AC50 [18]: 84.5 µM (active)

O=C1O[C@H]([C@H](O)CO)C(O)=C1O
AC50 [1]: 64.4 µM (active) | outcome [2]: inactive | outcome [3]: inactive | outcome [4]: inactive | outcome [5]: inactive | outcome [19]: inactive | outcome [6]: inactive | outcome [7]: inactive | outcome [8]: inactive | outcome [9]: inactive | outcome [10]: inactive | outcome [13]: inactive | outcome [14]: inactive | outcome [15]: inactive | outcome [17]: inactive | outcome [18]: inactive

C=CCc1ccc(OC)c(OC)c1
outcome [1]: inactive | outcome [2]: inactive | outcome [3]: inactive | AC50 [4]: 9.92 µM (active) | outcome [5]: inactive | outcome [19]: inactive | outcome [6]: inactive | outcome [7]: inactive | outcome [8]: inactive | outcome [9]: inactive | outcome [10]: inactive | outcome [11]: inactive | outcome [13]: inactive | outcome [14]: inactive | outcome [15]: inactive | outcome [16]: inactive | outcome [17]: inactive | outcome [18]: inactive

CC(C)OC(=O)C(C)(C)Oc1ccc(C(=O)c2ccc(Cl)cc2)cc1
AC50 [1]: 50 µM (active) | outcome [2]: inactive | outcome [3]: inactive | AC50 [4]: 0.0536 µM (active) | outcome [5]: inactive | outcome [19]: inactive | outcome [6]: inactive | outcome [7]: inactive | outcome [8]: inactive | outcome [9]: inactive | outcome [10]: inactive | outcome [11]: inactive | outcome [13]: inactive | outcome [14]: inactive | outcome [15]: inactive | outcome [17]: inactive | outcome [18]: inactive
